The values below come from ChEMBL document CHEMBL4513216, “Probing the Open Global Health Chemical Diversity Library for Multistage-Active Starting Points for Next-Generation Antimalarials” (ACS Infect Dis, 2020).

Screen size: about 69,000 compounds; about 8,600 (12%) showed an effect of 50% or more. What follows is part of a selection rich in strong results, with near analogues and random picks from the rest.

This experiment relates to Plasmodium berghei. Kind of experiment: Screen against P. berghei liver stage (PbLuc), transformed with Luciferase, at 10uM. Type of experiment: functional, HepG2. Particulars: tested at 10 uM.
In the case of `Cc1csc(CNc2cnc3c(c2)c(C)nn3C)n1`, the INHIBITION is reported as 16%.
On to `CCN1CCN(C(=O)Cn2ncc3c2c(C)nn3C(C)C)CC1`, for which the INHIBITION came out at 15.9%.
`CS(=O)(=O)Nc1cnn(Cc2cccc(Cl)c2)c1`: the INHIBITION was 29.1%.
Consider `CCN(Cc1ccc(Cl)c(Cl)c1)C(=O)CCn1cncn1`, for which the INHIBITION came to 19.3%.
For the compound `Cc1cc(N(Cc2ccon2)S(C)(=O)=O)ccc1Br`, the INHIBITION turned out to be -22.6%.
For the compound `O=c1[nH]c2csnc2c(=O)n1Cc1ccc(Br)cc1`, the INHIBITION is 29.1%.
`O[C@@H]1CN(Cc2cnccn2)C[C@H]1Oc1ccccc1`: the INHIBITION amounted to -10.5%.
As to `O=C(c1sccc1C1CC1)N1CCN(c2nccs2)CC1`, the INHIBITION was 36.3%.
As to `CSc1cccc(CN(C)C(=O)CN2CCN(c3ncccn3)CC2)c1`, the INHIBITION was 10.6%.
With `CS(=O)(=O)c1ccc(-c2cc(C3CC3)c(C#N)c(N)n2)cc1` the figure was -21.2%; with `CC(C)NC(=O)CS(=O)(=O)Cc1coc(-c2ccc(F)cc2)n1`, 33.8%; with `CCOCC(=O)N1Cc2[nH]nc(COCC3CC3)c2C1`, 2.4%.
With `Cc1nn(C)c2c(N3CCN(C)CC3)nc(C3CC3)nc12` the figure was 21.5%; with `NC(=O)c1cnc2n1CCN(C(=O)c1ccc(-c3cc[nH]n3)cc1)C2`, 11.7%.
As for `O=C(CCN1CCN(c2ccc3nncn3n2)CC1)N1CCCCC1`, the INHIBITION was -19.9%.
With `O=C(C[C@@H]1COC[C@H]2CN(C3CCC3)C[C@@H]12)NCc1cccnc1` the figure was 27.5%; with `CC(=O)N[C@@H]1CN(C(=O)c2cc3ccccc3[nH]2)C[C@H]1c1ccc(C)o1`, 61.2%; with `COCCC1(CNC(=O)Nc2ccc(-n3nccn3)cc2)CCC1`, -23.3%.
The same measure for `COCc1noc(-c2ccc(N3CCCCC3CCCO)nc2)n1` (stereo not drawn): 35.8%; for `COC(=O)CNC(=O)Cn1ccc2cccc(OC)c21`: 48.9%.
With `CC(Cn1cccn1)NC(=O)CCc1nc(C(C)(C)C)no1` (stereo not drawn) the figure was 10.6%.
On to `COC(=O)CN1CC2(CCNCC2)COc2ccccc2S1(=O)=O`, for which the INHIBITION was 27.6%.
The same measure for `CC(C)CCC(C)NC(=O)c1ccc(OCC(N)=O)cc1` (stereo not drawn): -36.5%; for `Cc1nc(NC(=O)OC(C)(C)C)sc1C#N`: 53.4%; for `CN1CCN(c2ncc3c(=O)n(Cc4ccco4)ccc3n2)CC1`: 41.3%.
The same measure for `Cc1noc(C)c1CS(=O)(=O)C(C)C(=O)N(C)c1ccccc1` (stereo not drawn): 11.5%.
With `O=C(CCc1cc2n(n1)CCCN(CCc1ccccc1)C2)NC1CC1`, the INHIBITION is on record as 24.1%.
For `Cc1cnc(CN2CCCC2c2cnn(C)c2)cn1` (stereo not drawn), the INHIBITION stood at -11.4%.
The same measure for `CCSCc1cccc(NC2CCN(C)C2=O)c1` (stereo not drawn): 52.5%; for `CC(C)CN1CCN(C)C(CCO)C1` (stereo not drawn): 34.4%; for `CCN1CC2(CC1=O)CN(Cc1ccncc1)CCN(C(=O)C(C)C)C2` (stereo not drawn): 38.5%.
Take `Cc1cnn(CC(C)NCc2cc(=O)n3cc(C)ccc3n2)c1` (stereo not drawn): the INHIBITION amounted to -16.1%.
With `CC(=O)N1N=C(c2ccco2)OC1C(=O)N(C)CCc1ccccc1` (stereo not drawn) the figure was 24.3%.
As for `COc1ccc(-c2nc(CCNC(=O)NC3CCC(O)CC3)co2)cc1` (stereo not drawn), the INHIBITION is listed as 50.6%.
As for `COc1coc(CN2CCCC(CCc3c(F)cccc3F)C2)cc1=O` (stereo not drawn), the INHIBITION is recorded as 56.3%.
In the case of `Cc1cc(CCC(=O)N2CCCC2)nc(C2CCCN2)n1` (stereo not drawn), the INHIBITION worked out at 24.8%.
Take `CCNC(=O)c1ccnc(N2CCCC(COc3ccccc3C)C2)c1` (stereo not drawn): the INHIBITION came out at 30.9%.
The same measure for `CN1CC(=O)N(c2cccnc2)CC12CCN(C(=O)c1cccn1C)C2` (stereo not drawn): -46.8%; for `NC(=O)c1cccnc1N1CCN(c2ncnc3c2CCNC3)CC1`: 31.7%; for `c1coc(CN2CCOC3(COCCN(Cc4ccncc4)C3)C2)c1` (stereo not drawn): 31.7%.
The same measure for `COc1cc(Cl)ccc1C(=O)NCc1nncn1C`: 52.3%.
The same measure for `COCCNC(=O)CCn1ncc2c(Cl)cccc21`: 55.7%; for `Cc1cc(C)c(CNC(=O)NCC2COc3ccccc3C2)c(=O)[nH]1` (stereo not drawn): 17.5%; for `CCC1=N[C@@]2(CC[C@@H]3CN(Cc4cccc(Cl)c4)C[C@@H]32)C(=O)N1C`: 30.3%.
Take `Cc1cccc(S(=O)(=O)N2C[C@@H]3C[C@H](C(=O)NCC4CC4)[C@H](C2)O3)c1`: the INHIBITION is 2.4%.
The same measure for `Cc1ccc(NC(=O)N(C)Cc2cnn(C)c2)cc1OCC(F)F`: 52.7%; for `CCc1[nH]c2ccc(CNC(=O)c3cnc(N)nc3C)cc2c1C`: 36.5%; for `Cc1nc(CCN)cc(N2CCC(O)(c3ccc(Cl)cc3)CC2)n1`: 80.8%.
With `CCCc1nnc(N2CC[C@](C)(O)[C@H](C)C2)s1` the figure was -50.3%; with `CCn1nnc2c1C(COC)CN(C(=O)COc1ccccc1)C2` (stereo not drawn), -12.2%; with `CCOc1cccc(C2CC(=O)NCc3nc(N(C)C)sc32)c1` (stereo not drawn), 11.7%.
The same measure for `CCOc1cc2c(cc1CN1CCC3(CC1)CNC(=O)C3)CCC2`: 39.4%; for `CO[C@H]1CCN(Cc2cccs2)[C@@H]2CN(Cc3ccncc3)C[C@H]12`: 61.3%; for `O=C1CCC2(CCCN(C(=O)Cc3cccnc3)C2)N1` (stereo not drawn): 0.112%.
As to `O=C(CCn1cncn1)NCCOc1cccc(Cl)c1`, the INHIBITION was 10.7%.
With `CC(=O)N1CC(Cc2nccc3ccn(C)c23)C1` the figure was 47.2%; with `CNC(=O)c1cc(C)n(-c2cccc(OC)c2)c1C`, -3.2%.
For `O=C(NCC(=O)N1CCc2ccccc2C1)c1ccoc1`, the INHIBITION was 26.3%.
